Data from PubChem BioAssay AID588683 (Broad Institute, 2011).
Results with a measured potency or affinity are listed apart. Activity calls are given as the source filed them. The rule behind the calls is not given here.

What follows are compounds tested against Kelch-like ECH-associated protein 1 (Homo sapiens) + Nuclear factor erythroid 2-related factor 2 (Homo sapiens) (UniProt Q14145+Q16236) (assay: disruptors of Keap1 binding to Nrf2 peptide – biochemical, fluorescence polarization, cherry-picked samples, dose response (AID 588683;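 note: Kelch domain of Keap1 binding a fluorescein-labelled 9mer Nrf2 peptide; more negative means stronger inhibition of peptide binding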)). Conditions: plate reader; series mostly up to 26 µM; activity change, negative = inhibition: at the top concentration.
Kelch-like ECH-associated protein 1 (Homo sapiens) + Nuclear factor erythroid 2-related factor 2 (Homo sapiens), sequence (Q14145 whole entry, looked up, the tested form may be a part): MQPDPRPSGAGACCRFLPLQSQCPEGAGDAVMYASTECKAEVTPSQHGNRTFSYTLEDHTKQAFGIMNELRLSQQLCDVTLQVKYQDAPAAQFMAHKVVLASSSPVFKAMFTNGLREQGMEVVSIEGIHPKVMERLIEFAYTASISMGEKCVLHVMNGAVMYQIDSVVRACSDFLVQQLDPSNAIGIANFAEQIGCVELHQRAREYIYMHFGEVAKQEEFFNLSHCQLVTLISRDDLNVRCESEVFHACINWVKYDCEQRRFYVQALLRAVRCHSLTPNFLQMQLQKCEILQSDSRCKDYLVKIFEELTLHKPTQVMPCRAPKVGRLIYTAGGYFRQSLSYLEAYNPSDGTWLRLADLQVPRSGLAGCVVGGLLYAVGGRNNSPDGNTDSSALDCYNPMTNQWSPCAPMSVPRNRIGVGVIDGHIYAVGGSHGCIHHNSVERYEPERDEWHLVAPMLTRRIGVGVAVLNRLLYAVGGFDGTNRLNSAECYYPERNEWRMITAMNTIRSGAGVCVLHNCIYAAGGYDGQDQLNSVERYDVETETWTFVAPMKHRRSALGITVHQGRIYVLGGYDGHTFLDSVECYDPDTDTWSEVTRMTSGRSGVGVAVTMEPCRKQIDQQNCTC
Kelch-like ECH-associated protein 1 (Homo sapiens) + Nuclear factor erythroid 2-related factor 2 (Homo sapiens), sequence (Q16236 whole entry, looked up, the tested form may be a part): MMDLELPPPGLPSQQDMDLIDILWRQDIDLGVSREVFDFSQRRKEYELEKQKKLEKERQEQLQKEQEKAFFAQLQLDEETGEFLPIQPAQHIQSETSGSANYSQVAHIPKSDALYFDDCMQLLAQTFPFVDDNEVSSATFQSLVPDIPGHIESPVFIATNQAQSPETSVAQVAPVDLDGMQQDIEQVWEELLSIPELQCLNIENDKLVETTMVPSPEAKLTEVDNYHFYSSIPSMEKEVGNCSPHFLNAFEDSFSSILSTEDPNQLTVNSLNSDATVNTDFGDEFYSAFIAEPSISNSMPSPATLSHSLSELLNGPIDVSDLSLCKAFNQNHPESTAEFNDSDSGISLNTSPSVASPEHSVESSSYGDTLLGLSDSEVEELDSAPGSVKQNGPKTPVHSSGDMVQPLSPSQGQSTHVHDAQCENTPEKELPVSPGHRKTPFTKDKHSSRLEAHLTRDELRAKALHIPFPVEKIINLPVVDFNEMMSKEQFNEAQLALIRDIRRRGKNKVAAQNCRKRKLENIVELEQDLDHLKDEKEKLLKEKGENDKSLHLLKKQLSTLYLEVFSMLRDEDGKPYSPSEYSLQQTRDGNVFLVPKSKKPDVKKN

Activity change, negative = inhibition, inactive:
O=C(CN1CCN(C(=O)CNC(=O)c2ccc3c(c2)OCO3)CC1)Nc1ccc(F)cc1 -6.38%
Cc1ccccc1OCCC(=O)Nc1cc(S(=O)(=O)N2CCCCC2)ccc1N1CCN(C)CC1 2.61%
O=C1CCn2c1c(O)c1ccccc1c2=O -4.71%
N#CCCN(CCC#N)C(=O)C1c2ccccc2Oc2ccccc21 0.566%
Cc1cc(NC(=O)CSc2nnc(-c3ccncc3)n2C)n(-c2ccccc2)n1 -2.6%
CCCCCC(=O)N1CCCC1 -2.92%
CNc1nnc(SCC(=O)c2cc(C)n(C3CC3)c2C)s1 18.2%
CCOC(=O)C1=C(CSc2nc3c(cc2C#N)CN(C)CC3)OC(N)=C(C#N)C1c1ccncc1 (stereo not drawn) 0.422%
CC(C)C1OC2(C)OC(=N)C1(C#N)C(C#N)(C#N)C2c1ccccc1 (stereo not drawn) -7.88%
Clc1ccc(-c2noc(CN3CCOCC3)n2)cc1 -5.41%
COc1cc2c3nnc(-c4ccc(F)cc4)c-3cn(Cc3ccccc3F)c2cc1OC 129%
O=c1[nH]c2cc(C(F)(F)F)ccc2n1-c1cc(C(F)(F)F)ccc1O -8.84%
CNC(=O)C1CC(=O)N(c2ccc(OCC(=O)Nc3ccc(F)cc3)cc2)C1 (stereo not drawn) 9.29%
O=C1C(=Cc2ccco2)CCC1=Cc1ccco1 24.2%
CCc1cc[n+](-c2nc([O-])sc2C=O)cc1 -13.4%
O=C(NCc1ccc(Cl)cc1)c1cc(=O)[nH]c2ccccc12 -0.671%
O=C(COC(=O)c1ccc([N+](=O)[O-])s1)Nc1cccc(S(=O)(=O)NC2=NCCCCC2)c1 -14.6%
O=C1c2ccccc2-c2onc3ccc(N4CCCC4)c1c23 10.2%
